# Counter-ions that a name gives are not always drawn.
# Experiments:
# Assay in all cases: Euclidean distance of Cell Painting phenotypic profile (signed KS, 77 features) to DMSO centroid (dimensionless distance); 5 or 10 uM (library dependent); higher = stronger phenotypic change vs DMSO (phenoactivity)
# Conditions in all cases: 48 h
# 786-O = test system: 786-O
# In short: (§1)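 Five cancer lines, together with a healthy fibroblast line, received library compounds for 48 h at a library-dependent 10 or 5 uM and 0.1% DMSO final. Harmony then derived 77 features from confocal 20X images (9 fields/well) of the stained cells, scoring each as a signed Kolmogorov-Smirnov statistic against same-plate vehicle wells. After plate-position correction, correlation weighting and replicate averaging at the top dose, phenoactivity was taken as each profile's Euclidean distance to the median vehicle profile.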
# A549 = test system: A549
# In short: as §1
# DU145 = test system: DU145
# In short: as §1
# FB = test system: FB
# In short: as §1
# HEPG2 = test system: HEPG2
# In short: as §1
# OVCAR4 = test system: OVCAR4
# In short: as §1
SMILES,Euclidean distance (786-O),Euclidean distance (A549),Euclidean distance (DU145),Euclidean distance (FB),Euclidean distance (HEPG2),Euclidean distance (OVCAR4)
CCC(=O)OCC(=O)[C@@]1(OC(=O)CC)[C@@H](C)C[C@H]2[C@@H]3CCC4=CC(=O)C=C[C@]4(C)[C@@]3(F)[C@@H](O)C[C@@]21C [Betamethasone Dipropionate],1.67,2.06,2.69,2.18,0.697,1.59
N=C(N)N [Guanidine HCl],0.653,0.962,0.525,0.612,0.512,0.648
CCOc1nc2cccc(C(=O)OCc3oc(=O)oc3C)c2n1Cc1ccc(-c2ccccc2-c2noc(=O)[nH]2)cc1 [Azilsartan Medoxomil],0.852,1.33,0.487,0.689,0.927,0.929
c1ccc2c(c1)CCCC2C1=NCCN1 (stereo unspecified) [Tetryzoline],1.41,0.369,0.804,1.09,0.572,0.896
C[C@]12CC[C@@H]3c4ccc(OS(=O)(=O)O)cc4CC[C@H]3[C@@H]1CCC2=O [Estropipate],0.946,0.41,0.686,0.891,0.623,1.17
Cc1c(F)cccc1NC(=O)Nc1ccc(Cl)c(S(=O)(=O)[C@H]2CCCNC2)c1O,1.18,0.479,0.758,1.15,0.926,1.49
CCn1cc(C(=O)O)c(=O)c2cc(F)c(N3CCNCC3)nc21 [Enoxacin Sesquihydrate],1.35,1.38,0.79,0.738,0.516,1.19
Cc1c(C(=O)NN2CCCCC2)nn(-c2ccc(Cl)cc2Cl)c1-c1ccc(Cl)cc1 [Rimonabant],1.92,1.17,1.04,0.895,0.664,1.22
CCCc1nn(C)c2c(=O)[nH]c(-c3cc(S(=O)(=O)N4CCN(C)CC4)ccc3OCC)nc12 [Sildenafil],1.51,0.754,0.716,1.08,0.767,1.17
CS(=O)(=O)N1CCc2c(-c3cnc(N)nc3)nc(N3CCOCC3)nc21,1.32,2.54,0.984,2.13,0.817,2.01
CCC[S+]([O-])c1ccc2[nH]c(NC(=O)OC)nc2c1 (stereo unspecified) [Albendazole Oxide],1.29,1.23,0.768,0.918,0.943,1.26
Cc1nc(C#Cc2ccnc(Cl)c2)c(C)n1-c1ccc(OC(F)(F)F)cc1,0.836,0.736,0.706,0.731,0.904,1.2
C[C@]12CCC(=O)C=C1CC[C@@H]1[C@@H]2[C@@H](O)C[C@@]2(C)[C@H]1CC[C@]2(O)C(=O)CO [Hydrocortisone],0.925,1.63,2.09,1.56,0.62,2.31
C/C=C\c1ccc(OC)cc1 [cis-Anethole],0.571,0.784,0.864,0.765,0.671,1.2
CN(N=O)C(=O)NC1C(O)OC(CO)C(O)C1O (stereo unspecified) [Streptozotocin (STZ)],1.35,0.706,0.768,1.26,0.501,1.16
COC(=O)N[C@H](C(=O)N[C@@H](Cc1ccccc1)[C@@H](O)CN(Cc1ccc(-c2ccccn2)cc1)NC(=O)[C@@H](NC(=O)OC)C(C)(C)C)C(C)(C)C [Atazanavir Sulfate],1.01,0.58,0.637,0.614,0.837,1.55
CC1COc2c(N3CCN(C)CC3)c(F)cc3c(=O)c(C(=O)O)cn1c23 (stereo unspecified) [Ofloxacin],1.01,0.65,0.81,0.702,0.545,1.25
CN(Cc1cc(Br)cc(Br)c1N)C1CCCCC1 [Bromhexine],0.96,1.02,0.619,0.847,0.566,1.03
CC(=O)[O-].[K+] [Potassium acetate],1.42,0.754,1.27,0.927,0.554,1.3
O=c1cc(CO)occ1O [Kojic acid],1.24,0.713,0.837,0.833,0.625,1.14
Nc1ncnc2c1c(-c1cnc3[nH]ccc3c1)nn2C1CCCC1,4.92,5.03,4.39,4.32,4.53,3.29
N#Cc1c(O)c2c(-c3ccc(-c4ccccc4O)cc3)csc2[nH]c1=O,1.12,1.26,0.976,0.818,0.746,1.78
O=C(Nc1cccnn1)N1CCC(=Cc2cccc(Oc3ccc(C(F)(F)F)cn3)c2)CC1,1.52,1.02,1.2,0.799,1.66,1.21

SMILES,Euclidean distance (786-O),Euclidean distance (A549),Euclidean distance (DU145),Euclidean distance (FB),Euclidean distance (HEPG2),Euclidean distance (OVCAR4)
Oc1c(Br)cc(Br)c2cccnc12 [Broxyquinoline],0.96,0.988,1.01,1.03,0.735,0.981
CC(=O)NO [Acetohydroxamic acid],1.37,1.28,0.954,1.17,0.648,0.776
COc1ccc(-c2cc(=O)c3c(O)cc(O)cc3o2)cc1O [Diosmetin],2.12,1.03,0.892,1.37,1.25,1.26
CC1=C[C@H]2C(=O)O[C@H]3C[C@@H](C/C=C(\C)C[C@@H](C)/C=C/C=C4\CO[C@H](/C1=N\O)[C@@]42O)O[C@@]1(CC[C@H](C)[C@@H](C)O1)C3.CC[C@H]1O[C@]2(CC[C@@H]1C)C[C@@H]1C[C@@H](C/C=C(\C)C[C@@H](C)/C=C/C=C3\CO[C@@H]4/C(=N\O)C(C)=C[C@@H](C(=O)O1)[C@]34O)O2 [Milbemycin Oxime],0.91,0.957,0.954,1.3,0.456,1.11
CC(C)[C@H](NC(=O)[C@H](CC(=O)O)NC(=O)[C@H](CCCCN)NC(=O)[C@@H](N)CCCN=C(N)N)C(=O)N[C@@H](Cc1ccc(O)cc1)C(=O)O [Thymopentin],1.56,1.19,0.821,0.825,0.557,1.06
COc1ccc(OC)c(C(O)CNC(=O)CN)c1 (stereo unspecified) [Midodrine],0.905,1.21,0.468,0.683,0.342,0.78
COCCNc1cc(NC(=O)N2CCCc3cc(CN4CCN(C)CC4=O)c(C=O)nc32)ncc1C#N,0.599,1.34,0.736,1.03,1.18,0.826
O=C(Nc1ccc(OC(F)(F)F)cc1)c1sccc1NCc1ccnc2ccccc12,1.19,2.11,1.25,1.38,0.977,1.41
O=C(O)CCn1c2c(c3ccccc31)C[C@H](NS(=O)(=O)c1ccc(F)cc1)CC2 [Ramatroban],0.593,0.487,0.969,0.538,1.42,0.778
COc1ccccc1[C@H](Cn1c(=O)n(C(C)(C)C(=O)O)c(=O)c2c(C)c(-c3ncco3)sc21)OC1CCOCC1 [Firsocostat (GS-0976)],0.952,0.95,1.31,1.74,1.31,1.15
CC1(C)Cc2c(sc(NC(=O)c3ccn[nH]3)c2C(N)=O)C(C)(C)O1,0.808,0.814,1.54,1.43,0.816,1.06
NCCS(=O)(=O)O [Taurine],1.5,0.858,1.34,0.921,0.768,1.35
O=C(OC[C@H]1O[C@@H](OC(=O)c2cc(O)c(O)c(OC(=O)c3cc(O)c(O)c(O)c3)c2)[C@H](OC(=O)c2cc(O)c(O)c(OC(=O)c3cc(O)c(O)c(O)c3)c2)[C@@H](OC(=O)c2cc(O)c(O)c(OC(=O)c3cc(O)c(O)c(O)c3)c2)[C@@H]1OC(=O)c1cc(O)c(O)c(OC(=O)c2cc(O)c(O)c(O)c2)c1)c1cc(O)c(O)c(OC(=O)c2cc(O)c(O)c(O)c2)c1 [Tannic acid],0.956,1.44,1.47,1.45,1.43,1.05
CCOC(N)=O [Urethane],1.2,0.492,0.675,0.718,0.46,1.46
CC1(C)S[C@@H]2[C@H](NC(=O)[C@H](N)c3ccccc3)C(=O)N2[C@H]1C(=O)O [Ampicillin sodium],1.18,0.444,1.06,0.59,0.55,1.15
CC(C)(C(=O)c1cccnc1)c1cccnc1 [Metyrapone],1.56,1.55,0.902,1.36,0.932,1.85
CC(C(=O)O)c1ccc(C(=O)c2ccccc2)s1 (stereo unspecified) [Tiaprofenic acid],1.13,0.629,0.684,0.967,0.859,0.857
CC1CCc2c(N3CCC(O)CC3)c(F)cc3c(=O)c(C(=O)O)cn1c23 (stereo unspecified) [Nadifloxacin],1.05,0.818,0.896,1.14,0.855,0.748
CC(C)Cc1ccc(C(C)C(=O)O)cc1 (stereo unspecified) [Ibuprofen],0.948,0.452,0.996,0.827,0.86,0.689
Cc1cc(Nc2cc(N3CCN(C)CC3)nc(Sc3ccc(NC(=O)C4CC4)cc3)n2)n[nH]1 [VX-680 (Tozasertib. MK-0457)],2.67,3.95,3.26,3.01,1.92,2.98
CC(O)(P(=O)(O)O)P(=O)(O)O [Etidronate],1.27,1.25,1.1,1.04,0.55,1.15
CC(C)Cc1ccc(C(C)C(=O)OCc2ccccn2)cc1 (stereo unspecified) [Ibuprofen piconol],1.39,0.595,0.983,0.788,0.518,1.2
CN1C(=O)C(C)(C)Oc2c(-c3cn(C)c(=O)c4[nH]ccc34)cc(S(C)(=O)=O)cc21,4.28,2.7,2.87,3.94,2.29,2.42

# Reference: the supplement of paper PMC10127200
